Here are results for 40 compounds from PubChem BioAssay (NCI).

The structures appear in SMILES notation. This is part of a sample that, as a whole, favours compounds with a hit. Of some 83,000 tested, about 20% had one in any assay.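 48-hour exposure, single concentration, 96-well plates; percent growth endpoint where 0 means no net growth. Active: below 10.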 Unmarked numbers belong to inactive results. Active and inactive are the calls of the source.

For one experiment, the system named is HCT-116 colon. Put plainly: NCI-60 one-dose screen, 48 h (100 = growth as untreated, 0 = no growth, -100 = all killed). To be noted: 10 µM unless noted.
Turning to `O=C(Nc1ccc(Oc2cccc(Cl)c2)c(Cl)c1)c1cnccn1`, the growth was 20.9%.
Same read-out and setting: the same measure for `Cc1ccc2c(n1)C(=O)C(Br)=C(CC(C)C)C2=O`: 61.6%; for `Cc1[nH]c(C(=O)Nc2ccc(C(=O)N3CCN(c4cc5c(cc4F)c(=O)c(C(=O)O)cn5C4CC4)CC3)cc2OC(C)C)c(Cl)c1Cl`: 38.1%.
With `COC1=CC(c2ccc[nH]2)=N/C1=C\c1[nH]c(C)c(CC(=O)OCc2ccccc2)c1CCC(=O)OCc1ccccc1`, the growth was -68.9% (active).
On to `C=C1C(=O)O[C@H]2[C@H]1CC/C(COC(=O)/C=C\C(=O)NCc1ccc(Cn3c(=O)sn(CCI)c3=O)cc1)=C\CC[C@@]1(C)O[C@@H]21`, for which the growth was 19%.
Same read-out and setting: for `CCOC(=O)c1c(C(=O)c2cn(C)c3ccc(Br)cc23)c(-c2cn(C)c3ccc(Br)cc23)n(NC(=O)OC(C)(C)C)c1C` the value was 54% [100 µM]; for `O=C1/C(=C/c2ccccc2O)CC/C1=C\c1ccccc1O`, 16.7%.
On the same count and under the same terms, the same measure for `CCOc1ccccc1Cn1ccnc1CCc1c(Cl)c(O)cc(O)c1C(=O)OC`: 89.3%; for `CCCNc1nc2ccccc2c2c1S(=O)(=O)c1ccc(Cl)cc1C2=O`: 5.94% (active).
The same measure, in the same setting: for `COC1=CC(c2ccc[nH]2)=N/C1=C\c1[nH]c(C)c(C(=O)OC(C)C)c1C` the value was -90.3% (active); for `COc1ccc(C2=C(Nc3ccc(C(=O)Nc4ccccc4)cc3)C(=O)N(C)C2=O)cc1`, 107%; for `CCCCCOC(=O)c1c(C)[nH]c(/C=C2\N=C(c3ccc[nH]3)C=C2OC)c1C`, -85.7% (active).
Regarding `O=C(Nc1ccc(OS(=O)(=O)c2ccc(F)cc2)cc1)C1CCCCCC1`, the growth is 84.5%.
The same measure, in the same setting: the same measure for `COc1ccc(Nc2nnc(-c3ccc(OC)c(OC)c3)o2)cc1`: 77.8%; for `CS(=O)(=O)Nc1cc(-c2ccc3ncnc(Nc4ccc5c(cnn5Cc5cccc(F)c5)c4)c3c2)cnc1Cl`: 4.08% (active); for `O=C(CN1CCCCC1)Nc1nc(-c2cc3ccccc3oc2=O)cs1`: 101%.
In the case of `Cc1ccc(Nc2cc(N)nc(N)n2)cc1Cl`, the growth is 81%.
In the case of `CC/C(=C(/c1ccc(Cl)cc1)c1ccc(OCCN(C)C)cc1)c1ccc(Cl)cc1`, the growth is 56.7%.
Still for that read-out and setting: the same measure for `O=c1c2ccccc2n2cnc3ccc(Cl)c1c32`: 65.7%.
Still for that read-out and setting: for `N#CSc1c[nH]c2cccc(/C=C/C(=O)/C=C(/C=C/c3cccc4[nH]cc(SC#N)c34)OB(F)F)c12` the value was -88.5% (active); for `Cc1cc(C)c2c(c1)N(C)c1ncnc(-n3cnc4cc(C)ccc43)c1CC2C` (stereo unspecified), 11.1%; for `N=C(N)c1ccc(-c2ccc(-c3ccccc3)o2)cc1`, -100% (active).
For the compound `COC(=O)c1c(C)nc(C)c2c1C(=O)C(Br)=C(NCc1ccccc1)C2=O`, the growth is 1.86% (active).
Same read-out and setting: for `COc1ccc(/C=C(\C#N)n2nnc3cc(Cl)ccc32)cc1` the value was -9.51% (active); for `COc1cc2c(c(OC)c1OC)CCC(c1cccc(C(=O)Nc3cccc(Cl)c3)c1)O2` (stereo unspecified), 74.2%; for `COc1ccc(Nc2ncc(Br)c(NCCCNC(=O)C3CCCC3)n2)cc1`, 23.6%.

Another experiment relates to HCC-2998 colon. Described as above. Particulars: 10 µM unless noted.
For the compound `Fc1cc2c(cc1Cl)N(c1ncnc3ccc(-c4ccc5n[nH]nc5c4)cc13)CC2`, the growth was 92.1%.
Still for that read-out and setting: the same measure for `COc1ccc(-c2noc(C(=O)O)c2-c2cc(OC)c(OC)c(OC)c2)cc1`: 58%; for `C=C1C(=O)O[C@H]2[C@H]1CC/C(Cn1cc(-c3ccccc3)nn1)=C\CC[C@@]1(C)O[C@@H]21`: 5.21% (active); for `O=C(NCCCl)Nc1ncccc1OCc1ccccc1`: 102%.
Still for that read-out and setting: the same measure for `COc1ccc(/C=N/C2=C(C#N)C(c3ccccc3)c3ccc4ccccc4c3O2)cc1` (stereo unspecified): -6.81% (active).
As to `CCOC(=O)c1cc(C)n(-c2ccc(C(=O)O)cc2)c1C`, the growth is 133%.
On the same count and under the same terms, for `COc1cc(NS(=O)(=O)c2ccc(-c3cnc(C4CC4)o3)cc2)ccc1F` the value was 38.4%; for `CC(=O)N1N=C(c2ccc(Nc3nc(Nc4ccccc4)nc(Nc4ccccc4)n3)cc2)CC1c1cccc([N+](=O)[O-])c1` (stereo unspecified), 103%; for `COc1cc(C2c3cc(OC(C)=O)c(OC)cc3CC3C(=O)OCC32)ccc1OC(C)=O` (stereo unspecified), 104%.
Regarding `O=c1c2cccc3c(N4CCCC4)ccc(c32)c2nc3ccccc3n12`, the growth is 70.3%.
Still for that read-out and setting: the same measure for `CCC(C)(C)C(=O)O[C@H]1C[C@@H](C)C=C2C=C[C@H](C)[C@H](CC[C@@H]3CC(SCCN)CC(=O)O3)[C@H]21` (stereo partly specified): 73.6%; for `CCN(C)S(=O)(=O)Nc1cccc(Nc2ncnc3cc(NC(=O)CCl)ccc23)c1Cl`: 39.1%.
As for `CC(=O)Oc1ccc(C)cc1C`, the growth was 112%.
The same measure, in the same setting: for `O=C1NC2(Nc3ccccc31)C(=O)Nc1c(Cl)cc(Cl)cc12` (stereo unspecified) the value was 104%; for `O=C(Nc1ccc(Oc2cccc(Cl)c2)c(Cl)c1)c1cnccn1`, 50.8%; for `Cc1ccc2c(n1)C(=O)C(Br)=C(CC(C)C)C2=O`, 105%.
On to `Cc1[nH]c(C(=O)Nc2ccc(C(=O)N3CCN(c4cc5c(cc4F)c(=O)c(C(=O)O)cn5C4CC4)CC3)cc2OC(C)C)c(Cl)c1Cl`, for which the growth is 96.4%.
Same read-out and setting: the same measure for `COC1=CC(c2ccc[nH]2)=N/C1=C\c1[nH]c(C)c(CC(=O)OCc2ccccc2)c1CCC(=O)OCc1ccccc1`: -3.69% (active); for `C=C1C(=O)O[C@H]2[C@H]1CC/C(COC(=O)/C=C\C(=O)NCc1ccc(Cn3c(=O)sn(CCI)c3=O)cc1)=C\CC[C@@]1(C)O[C@@H]21`: 83.9%; for `CCOC(=O)c1c(C(=O)c2cn(C)c3ccc(Br)cc23)c(-c2cn(C)c3ccc(Br)cc23)n(NC(=O)OC(C)(C)C)c1C`: 111% [100 µM].
Take `O=C1/C(=C/c2ccccc2O)CC/C1=C\c1ccccc1O`: the growth is 104%.
Same read-out and setting: the same measure for `CCOc1ccccc1Cn1ccnc1CCc1c(Cl)c(O)cc(O)c1C(=O)OC`: 97.8%; for `CCCNc1nc2ccccc2c2c1S(=O)(=O)c1ccc(Cl)cc1C2=O`: 16.2%; for `COC1=CC(c2ccc[nH]2)=N/C1=C\c1[nH]c(C)c(C(=O)OC(C)C)c1C`: -53.2% (active).
With `COc1ccc(C2=C(Nc3ccc(C(=O)Nc4ccccc4)cc3)C(=O)N(C)C2=O)cc1`, the growth was 98.5%.
Consider `CCCCCOC(=O)c1c(C)[nH]c(/C=C2\N=C(c3ccc[nH]3)C=C2OC)c1C`, for which the growth was -20.1% (active).
Still for that read-out and setting: the same measure for `O=C(Nc1ccc(OS(=O)(=O)c2ccc(F)cc2)cc1)C1CCCCCC1`: 78.9%; for `COc1ccc(Nc2nnc(-c3ccc(OC)c(OC)c3)o2)cc1`: 120%.
On the same count and under the same terms, for `CS(=O)(=O)Nc1cc(-c2ccc3ncnc(Nc4ccc5c(cnn5Cc5cccc(F)c5)c4)c3c2)cnc1Cl` the value was 2.5% (active); for `O=C(CN1CCCCC1)Nc1nc(-c2cc3ccccc3oc2=O)cs1`, 104%.
Same read-out and setting: the same measure for `Cc1ccc(Nc2cc(N)nc(N)n2)cc1Cl`: 100%.
In the case of `CC/C(=C(/c1ccc(Cl)cc1)c1ccc(OCCN(C)C)cc1)c1ccc(Cl)cc1`, the growth is 46.9%.
The same measure, in the same setting: for `O=c1c2ccccc2n2cnc3ccc(Cl)c1c32` the value was 103%; for `N#CSc1c[nH]c2cccc(/C=C/C(=O)/C=C(/C=C/c3cccc4[nH]cc(SC#N)c34)OB(F)F)c12`, -32.7% (active); for `Cc1cc(C)c2c(c1)N(C)c1ncnc(-n3cnc4cc(C)ccc43)c1CC2C` (stereo unspecified), 52.1%.
On the same count and under the same terms, the same measure for `N=C(N)c1ccc(-c2ccc(-c3ccccc3)o2)cc1`: -74.5% (active).
On the same count and under the same terms, the same measure for `COC(=O)c1c(C)nc(C)c2c1C(=O)C(Br)=C(NCc1ccccc1)C2=O`: 21.8%; for `COc1ccc(/C=C(\C#N)n2nnc3cc(Cl)ccc32)cc1`: -30.2% (active); for `COc1cc2c(c(OC)c1OC)CCC(c1cccc(C(=O)Nc3cccc(Cl)c3)c1)O2` (stereo unspecified): 91%.
Take `COc1ccc(Nc2ncc(Br)c(NCCCNC(=O)C3CCCC3)n2)cc1`: the growth is 69.7%.
